ugtP null kill = kills S. aureus RN4220 lacking UgtP. S. aureus RN4220 ugtP deletion, OD600 growth, 16 h. growth inhibition, % (test concentration not listed). 0.54% of 330,000 active; in the data active = growth inhibition above about 68%;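 note: plate controls were untreated wells for no effect and antibiotic for full effect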
BJeLR viability = kills HRASV12-expressing BJeLR cells; BJeLR (HRASV12) viability, CellTiter-Glo ATP luminescence, 48 h; inhibition, % (concentration not given with the values); 0.17% of 300,000 active; AID 1554; in the data active = inhibition above about 50%
MazEF act = activators of E. coli MazEF toxin-antitoxin RNase | FAM/BHQ RNA-DNA oligo cleavage fluorescence, 5 h | 0.32% of 350,000 active | AID 504720 | P0AE70 | activation, % at 20 µM; in the data active = activation above about 50%
Target sequence (P0AE70 whole entry, looked up): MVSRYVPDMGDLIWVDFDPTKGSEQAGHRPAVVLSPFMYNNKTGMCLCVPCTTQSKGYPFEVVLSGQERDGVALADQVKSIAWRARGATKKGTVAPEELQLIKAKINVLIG
SSB-PriA inh = K. pneumoniae PriA-SSBct interaction inhibition; AlphaScreen SSBct-PriA binding, biotinylated peptide; inhibition, % at 33 µM; 0.6% of 430,000 active; in the data active = inhibition mostly above about 37%, no sharp cut-off; inactive = mostly below about 20%;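 note: plate controls were negative control peptide for no effect and reference peptide for full effect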
RN4220 kill = S. aureus RN4220 growth inhibition; OD600, 16 h; inhibition, % (no concentration beside the values); 0.33% of 330,000 active; AID 1259311; in the data active = inhibition above about 85%;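 note: plate controls were untreated cells for no effect and reference antibiotic for full effect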
An asterisk follows results filed as active; ! = a repeat was not active. Shown are actives, neighbours in structure and some others; about 1.2% of the full set was active somewhere.

Results for COc1ccc(-c2sc3ccccc3c2C#Cc2cncn2C)cc1 ?
ugtP null kill: 97*; MazEF act: 4; SSB-PriA inh: -1; RN4220 kill: 79

Results for S=C(Nc1ccc(Cl)cc1)c1nc2ccccc2[nH]1 ?
ugtP null kill: 96*; BJeLR viability: -13; MazEF act: 12; SSB-PriA inh: 21; RN4220 kill: 99*

What do the screens show for `CC(=O)Nc1ccc2nc(CN3CCN(CC(C)C)C(CCO)C3)ccc2c1` (stereo unspecified)?
ugtP null kill: 8; BJeLR viability: 35; MazEF act: -6; SSB-PriA inh: -9; RN4220 kill: 0

Results for CCn1c(C=Cc2ccccc2)nc2ccccc2c1=O ?
ugtP null kill: -25; RN4220 kill: 11

What do the screens show for `COc1cc(OC)cc(C(=O)/C=C2\Sc3ccccc3N2C)c1`?
ugtP null kill: -7; BJeLR viability: -13; MazEF act: 0; SSB-PriA inh: -4; RN4220 kill: 3

Results for Cc1ccc2c(C)c(C(=O)N(Cc3ccc(N(C)C)cc3)C3CCS(=O)(=O)C3)oc2c1 (stereo unspecified) ?
ugtP null kill: 0; BJeLR viability: 1; MazEF act: 8; SSB-PriA inh: 39*; RN4220 kill: 0

How did CC(C)(Oc1ccc(Cl)cc1)C(=O)NCCNc1ccc(Nc2ccccn2)nn1 do in these assays?
SSB-PriA inh: 31*

Results for Cc1ccc2c(c1)N(C)/C(=C/c1cccc[n+]1C)S2 ?
ugtP null kill: 101*; BJeLR viability: 7; MazEF act: -17; SSB-PriA inh: -4; RN4220 kill: 46

What do the screens show for `O=C1NC(=S)SC1=Cc1ccccc1Cl`?
ugtP null kill: 100*; MazEF act: 1; SSB-PriA inh: 0; RN4220 kill: 98*

What do the screens show for `Cc1sc(NC(=O)COc2cccc(-n3cnnn3)c2)c(C#N)c1C`?
ugtP null kill: 5; BJeLR viability: -6; MazEF act: 120*; SSB-PriA inh: -15; RN4220 kill: 1

What do the screens show for `Cn1c(SCC(=O)Nc2nc3ccccc3s2)nnc1-c1ccccc1`?
ugtP null kill: 9; MazEF act: -3; SSB-PriA inh: -16; RN4220 kill: 0

How did CC(=O)c1ccc(NN=C(C(N)=O)C2=NC(C)(C)Cc3ccccc32)cc1 do in these assays?
ugtP null kill: 1; SSB-PriA inh: 50*; RN4220 kill: 2

Results for O=c1c2cc(-c3ccccc3)sc2nc2n1N=C(c1ccccc1)CS2 ?
ugtP null kill: -21; BJeLR viability: -3; MazEF act: -29; SSB-PriA inh: 4; RN4220 kill: 0

How did Cc1ccc2[nH]c(-c3cccc(N)c3)cc2c1 do in these assays?
ugtP null kill: -1; BJeLR viability: 18; MazEF act: 9; SSB-PriA inh: 39*; RN4220 kill: -3

Results for Cc1ccc(NC(=O)Cn2nc3n(c(=O)c2=O)CCN3c2ccccc2)cc1Cl ?
SSB-PriA inh: -11

How did Cc1noc(C2CCCN2C(=O)NCCCc2ccccc2)n1 (stereo unspecified) do in these assays?
SSB-PriA inh: 54*

Results for Cc1ccc2cc3c(N)c4c(C)ccc(C)c4nc3nc2c1 ?
ugtP null kill: -5; BJeLR viability: -3; MazEF act: 55*; SSB-PriA inh: 9; RN4220 kill: 10

How did Cc1nn(-c2ccccc2)c2c1C1(C(=O)N(C(C)C)c3ccccc31)C(C#N)=C(N)O2 (stereo unspecified) do in these assays?
ugtP null kill: 67; BJeLR viability: -1; MazEF act: 2; SSB-PriA inh: 2; RN4220 kill: 92*

What do the screens show for `CCCN1CCCc2cc(CCNC(=O)C(=O)NCc3ccccc3Cl)ccc21`?
SSB-PriA inh: -19

How did O=C(Nc1ccccc1)c1sccc1Oc1ccc([N+](=O)[O-])cc1F do in these assays?
ugtP null kill: 3; BJeLR viability: 9; MazEF act: -1; SSB-PriA inh: 44*; RN4220 kill: 9

How did CN(C)C/C=C/C(O)(c1ccccc1)c1ccccc1 do in these assays?
ugtP null kill: 7; BJeLR viability: 1; MazEF act: 11; SSB-PriA inh: -9; RN4220 kill: 2

Results for C=CCNc1nc(-c2ccccn2)nnc1-c1ccccc1 ?
ugtP null kill: 0; BJeLR viability: -26; MazEF act: 2; SSB-PriA inh: -9; RN4220 kill: 31

What do the screens show for `N#Cc1ccccc1NC(=O)Nc1ccccc1`?
ugtP null kill: 12; BJeLR viability: -6; MazEF act: 5; SSB-PriA inh: 1; RN4220 kill: 6

How did CC(C)CNS(=O)(=O)c1ccc2nc(NC(=O)c3ccccn3)sc2c1 do in these assays?
SSB-PriA inh: 96*

How did CC(=O)c1ccc(Oc2ccc(C(=O)c3ccc(C)c(C)c3)cc2[N+](=O)[O-])cc1 do in these assays?
ugtP null kill: 0; BJeLR viability: 3; MazEF act: -8; SSB-PriA inh: 4; RN4220 kill: -6

How did COc1ccc(-c2noc(-c3ccccc3-c3ccccc3)n2)cc1 do in these assays?
ugtP null kill: 88*; BJeLR viability: 10; MazEF act: 0; SSB-PriA inh: -40; RN4220 kill: -3

Results for CCOC(=O)c1c(NC(=O)c2ccc(Br)cc2)sc2c1CCC2 ?
SSB-PriA inh: -9

What do the screens show for `CCOC(=O)CN1C=C(c2ccc3ccccc3n2)C(C[N+](=O)[O-])c2ccccc21` (stereo unspecified)?
ugtP null kill: -13; BJeLR viability: 2; MazEF act: 233*; SSB-PriA inh: -8; RN4220 kill: -13

Results for O=C(O)c1cc2ccccc2cn1 ?
ugtP null kill: -5; MazEF act: 5; SSB-PriA inh: 75*!; RN4220 kill: 4

Results for COC(=O)C(C)NC(=S)N1CCN(c2c(F)cc3c(=O)c(C(=O)O)cn(C4CC4)c3c2OC)CC1C (stereo unspecified) ?
ugtP null kill: 100*; BJeLR viability: 4; MazEF act: 3; SSB-PriA inh: -7; RN4220 kill: 100*

Results for Oc1ccc(N=Nc2n[nH]c(-c3ccccc3)n2)cc1 ?
ugtP null kill: -11; BJeLR viability: 9; MazEF act: 1; SSB-PriA inh: 12; RN4220 kill: 7

What do the screens show for `Cn1c(=O)c(/C=C/c2ccccc2)nc2ccccc21`?
ugtP null kill: -4; BJeLR viability: -9; MazEF act: 3; SSB-PriA inh: -38; RN4220 kill: 6

Screening results deposited in PubChem by several laboratories.
